# Data as given in PubChem BioAssay (EPA / NIEHS).
# Inconclusive results are not listed. The source made the active and inactive calls. The calls were made as follows, unless noted: active = hit-call score of the fitted dose curve at least 0.9, where 1 is the maximum; inactive = score below 0.9.
# Tests used:
# [1] = tested on: Brachyury (BRA) Protein Expression, Deisenroth Lab, TBXT (gene 6862); assay: CCTE_Deisenroth_DEVTOX-GLR_legacy_Bra: (Legacy) CCTE's DevTox GLR-Endo Assay Evaluation of Brachyury (BRA) Protein Expression, Deisenroth Lab (AID 2284329)
# Procedure, shortened: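 Readout: percent Bra+ cells by high-content fluorescence imaging, Bra+ meaning mean intensity 5x BMAD over pluripotent control median. RUES2-GLR cells dosed twice over 48 h differentiation; DMSO-control median subtracted before concentration-response fitting.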
# [2] = CCTE_Deisenroth_DEVTOX-GLR_legacy_CellCount: (Legacy) Viability Assessment in CCTE's DevTox GLR-Endo Assay, Deisenroth Lab (AID 2284331); conditions: actives raise or lower the signal
# Procedure, shortened: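 Seed RUES2-GLR 24 h; differentiate 48 h, dosing at 0 and 24 h; fix, stain nuclei; image 5 fields/well; count nuclei. Conc. 1 nM - 200 uM, single technical replicate, n=4 experiments; bidirectional fit vs 0.2% DMSO.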
# [3] = tested on: SRY-box transcription factor 17 (SOX17) Protein Expression, Deisenroth Lab, SOX17 (gene 64321); assay: CCTE_Deisenroth_DEVTOX-GLR_legacy_Sox17: (Legacy) CCTE's DevTox GLR-Endo Assay Evaluation of SRY-box transcription factor 17 (SOX17) Protein Expression, Deisenroth Lab (AID 2284341); conditions: actives raise or lower the signal
# Procedure, shortened: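 Using the RUES2-GLR line, compounds are tested as 10-point series during 48-h defined-media differentiation. Sox17 reporter fluorescence per cell determines positivity; endpoint is percentage positive, analysed bidirectionally versus DMSO baseline.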
# [4] = VALA_MIGHUV1_ScratchOnly_WoundArea: VALA Sciences human Umbilical Vein Endothelial Cell Migration (MIGHUV) Assay, Area of Scratch Wound Inhibited Recovery (AID 2284336; active = hit-call score of the fitted dose curve at least 0.9, where 1 is the maximum)
# Procedure, shortened: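 Wound area remaining after 24 h recovery imaged by Hoechst nuclear fluorescence in scratched HUVEC cultures, chemicals added within 30 min of scratching across a 6-point series. Gain of signal fitted against 0.1% DMSO; cytochalasin D positive control.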
# [5] = VALA_TUBHUV_Agonist_TubuleLength: VALA Sciences human Umbilical Vein Endothelial Tubule Formation (TUBHUV) Agonism Assay (AID 2284337; active = hit-call score of the fitted dose curve at least 0.9, where 1 is the maximum)
# Procedure, shortened: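 Tubule length quantified by CD31 immunofluorescence imaging after fixation. HUVEC-HDF co-cultures (1:3) pre-grown 3 days with 10 ng/ml VEGF, then dosed 3 days in VEGF medium; 0.1 % DMSO vehicle baseline.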
# [6] = VALA_TUBIPS_Agonist_CellCount: Viability Assessment in the VALA Sciences human iPS-derived Endothelial Tubule Formation (TUBIPS) Agonism Assay (AID 2284338; active = hit-call score of the fitted dose curve at least 0.9, where 1 is the maximum)
Compound,AC50 [1],AC50 [2],AC50 [3],outcome [4],outcome [5],outcome [6]
NC(=O)c1ccc(N)nc1,24.1 µM (active),30.6 µM (active),21 µM (active),,,
Nc1ncn[nH]1,,,,inactive,inactive,inactive
